Data taken from PubChem BioAssay AID504332 (National Center for Advancing Translational Sciences (NCATS), 2011).
Out of some 350,000 compounds screened, about 31,000 (8.9%) were called active. Inconclusive results (about 15%) are left out. The call rests on the fitted dose curve; in most records, active means well fitted inhibition curve with a large enough effect; inconclusive means small, poorly fitted or top-dose-only effect; inactive means no such curve, though single readings can be large or run the other way. The entries come from a sample that favours actives as a whole.

The compounds below were run against Histone-lysine N-methyltransferase EHMT2 (Homo sapiens) (UniProt Q96KQ7) (assay: qHTS Assay for Inhibitors of Histone Lysine Methyltransferase G9a). Conditions: G9a H3K9 monomethylation, AlphaScreen, 2 h; series mostly up to 59 µM; activity, negative = inhibition: at the top concentration.
Procedure, shortened: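 Using a bead-based AlphaScreen, monomethylated H3K9 product from 2 h room-temperature reactions (G9a 20 nM, peptide 500 nM, SAM 20 uM) was detected with 0.5 ug/mL rabbit anti-H3K9me1 antibody.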
Further: nearly all actives have a fitted effect of over 75% in size.
On the % scale 0 is the no-effect control and ±100 the full control effect; potency means the concentration at half of the fitted maximal effect.

Sequence of Histone-lysine N-methyltransferase EHMT2 (Homo sapiens) (Q96KQ7 913-1193 limits assumed): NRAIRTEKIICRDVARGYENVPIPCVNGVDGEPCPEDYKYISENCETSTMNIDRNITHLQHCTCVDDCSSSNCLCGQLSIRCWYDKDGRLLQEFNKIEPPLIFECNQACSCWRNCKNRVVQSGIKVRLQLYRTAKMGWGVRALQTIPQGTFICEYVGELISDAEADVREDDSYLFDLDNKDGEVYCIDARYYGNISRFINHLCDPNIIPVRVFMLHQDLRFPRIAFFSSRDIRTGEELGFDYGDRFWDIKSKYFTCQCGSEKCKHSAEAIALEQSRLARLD

Structure (SMILES)	activity, negative = inhibition	Potency
Cc1ccc(NS(=O)(=O)c2ccc3c(c2)CC(=O)N3)cc1Cl	-0.894% [at 12.7 µM] (inactive)	
CCOC(=O)c1sc(NC(=O)C2CSC3(C)CCC(=O)N23)nc1C (stereo not drawn)	20.6% [at 12.7 µM] (inactive)	
CCCCN(C)CCNC(=O)CSCc1ccc(C)cc1		3.55 µM (active)
CS(=O)(=O)c1sc(C(=O)NC(=S)Nc2ccc(OC(F)(F)F)cc2)c2c1C=CCC2		50.1 µM (active)
CCOC(=O)c1ccc(-c2ccc(/C=C(\C#N)C(=O)Nc3ccc(C)cc3)o2)cc1	-4.08% (inactive)	
c1ccc(-n2nnnc2-c2cccnc2)cc1	-12.2% [at 102 µM] (inactive)	
CCCN(CCC)c1nc2c(C)cccn2c(=O)c1/C=C1/SC(=S)N(Cc2ccco2)C1=O		39.8 µM (active)
CS/C(=C\C(=O)c1ccco1)Nc1ccccc1Cl		50.1 µM (active)
O=C(NCC(c1ccco1)S(=O)(=O)c1cccs1)c1ccc(F)cc1 (stereo not drawn)	-7.05% (inactive)	
COc1ccc(Cl)cc1C(=O)NCC#N	-0.132% [at 12.7 µM] (inactive)	
O=C(NC1CC(=O)N(c2ccc(F)cc2)C1)c1ccc(S(=O)(=O)N2CCCC2)cc1 (stereo not drawn)	-39.5% (inactive)	
COc1cc(OC)cc(-c2nc3nc(C)c(CCC(=O)Nc4ccc(C)cc4)c(C)n3n2)c1	6.77% (inactive)	
CCC1(C)NC(=O)N(CC(=O)N2CCN(c3cccc(Cl)c3)CC2)C1=O (stereo not drawn)	17.9% [at 2.33 µM] (inactive)	
CCCN1CCN(CCCNC(=O)c2cnn(-c3ccc(C)cc3)c2-n2cccc2)CC1	-11.1% (inactive)	
CCc1nn(CCCC(=O)Nc2ccc(C)cc2C)c(=O)c2cc3occc3n12	0.152% (inactive)	
Cc1cccc(C)c1Nc1nnc(SCC(=O)Nc2sccc2C#N)s1	-7.51% (inactive)	
O=C(NCc1ccc(Cl)cc1)c1ccc2c(c1)nnn2C1CCCC1	-6.56% (inactive)	
COc1ccccc1N1CCN(CC(=O)NCCc2ccc(S(N)(=O)=O)cc2)CC1	1.17% [at 102 µM] (inactive)	
COc1ccc(NC(=O)C(C)N2c3cccc4cccc(c34)S2(=O)=O)c(OC)c1 (stereo not drawn)	4.35% [at 102 µM] (inactive)	
COc1ccc(NC(=O)CCN2CCN(CCO)CC2)cc1	7.3% (inactive)	
Cc1ccc(-c2nc3cccc(C)n3c2Nc2ccc3c(c2)OCCO3)cc1		12.6 µM (active)
CCOC(=O)N1CCN(C(=O)Cn2cnc3ccccc3c2=O)CC1	1.87% [at 12.7 µM] (inactive)	
Cc1ccc2nc(/C(C#N)=C/c3ccc(-c4ccc(C(=O)OC(C)C)cc4)o3)[nH]c2c1	-5.43% (inactive)	
COC(=O)c1ccc(NC(=O)c2cc(S(=O)(=O)N3CCC(C)CC3)cn2C)cc1	4.49% (inactive)	

Structure (SMILES)	activity, negative = inhibition	Potency
O=C(NNC(=S)Nc1ccccc1)c1cccc(S(=O)(=O)N2CCOCC2)c1		31.6 µM (active)
CCC(=O)N1CCc2cc(Br)cc(S(=O)(=O)NCc3ccc(Cl)cc3)c21	-4.97% (inactive)	
COc1ccc(CSc2nnnn2-c2ccc(C(=O)O)cc2)cc1	17.8% [at 102 µM] (inactive)	
CCC1Nc2ncnc(N3CCN(c4ccccc4)CC3)c2N(Cc2ccc(Cl)cc2)C1=O (stereo not drawn)	3.93% [at 2.33 µM] (inactive)	
CCOc1ccc(NC(=O)c2cc(S(=O)(=O)N3CCCC3)c[nH]2)cc1	-25.3% (inactive)	
CCCN1C(=O)C(O)(CC(=O)c2ccc(CC)cc2)c2cc(Br)ccc21 (stereo not drawn)	8.12% (inactive)	
CC1CC(C)CN(CCOc2cccc3ccccc23)C1 (stereo not drawn)	17.4% [at 2.33 µM] (inactive)	
O=C(CN1C(=O)c2cccc3cccc(c23)C1=O)N1CCCCC1	17.3% (inactive)	
Cc1cc(C)c2[nH]c(=O)c(CN(Cc3ccccc3)C(=S)NCCCN(C)C)cc2c1	-28.9% [at 102 µM] (inactive)	
CCN(CC)C(=O)CSc1nc2ccsc2c(=O)n1Cc1ccccc1Cl	-7.47% (inactive)	
Cc1nc2ccc(C(=O)O)cc2[nH]1		70.8 µM (active)
CCOc1ccccc1-c1cc(C(=O)N2CCOCC2)c2ccccc2n1	45.7% [at 102 µM] (inactive)	
NC(=O)c1ccsc1NC(=O)COC(=O)Cc1n[nH]c(=O)c2ccccc12	1.16% [at 0.501 µM] (inactive)	
CCn1c(=O)c(=O)n(CC)c2cc(N3CCCCC3)c(NC(=O)c3cccc(F)c3)cc21	-23.6% (inactive)	
CCCC(=O)C1=C(N(C)c2ccccc2)CC(C)(C)C(C(=O)OC)C1=O (stereo not drawn)	-30.5% (inactive)	
CCc1c(C)[nH]c(=S)c(C#N)c1C		1.12 µM (active)
CCOc1ncccc1C(=O)OCC(=O)N1c2ccccc2CC1C (stereo not drawn)	19% (inactive)	
O=C(Nc1ccccc1N1CCOCC1)c1ccncc1	-10.3% [at 2.33 µM] (inactive)	
CN1CCN(c2ccc(NC(=O)c3cc(Cl)c4c(c3)OCCO4)cc2)CC1		50.1 µM (active)
O=C(NC1CCCCC1)N1CCc2[nH]c3ccccc3c2C1	-17% (inactive)	
CCCC(=O)Nc1ccc(C(=O)NCCCn2ccnc2)cc1	19.1% (inactive)	
CN1C(=O)CC(c2ccccc2)C1=O (stereo not drawn)	4.29% (inactive)	
CCc1ccccc1NC(=O)CN(C)C(=O)c1cc(C2CC2)nn1-c1ccccc1	14.2% [at 12.7 µM] (inactive)	
COc1ccc(NC(=O)C2CCN(c3ccc(Sc4ccc(C)cc4)nn3)CC2)c(OC)c1	-3.36% (inactive)	

Structure (SMILES)	activity, negative = inhibition	Potency
NC(=O)C1CCN(C(=O)c2ccc(F)c(S(=O)(=O)N3CCOCC3)c2)CC1	2.82% [at 2.33 µM] (inactive)	
CSc1ccccc1NC(=O)CCS(=O)(=O)c1nc(-c2cccs2)cc(C(F)(F)F)n1		3.16 µM (active)
Cc1cc(N2C(=O)C(=O)/C(=C(/O)c3ccc(Cl)cc3)C2c2cccc(Br)c2)no1 (stereo not drawn)	-2.11% (inactive)	
COc1ccc(OCCCC(=O)OC(C)C(=O)Nc2ccccc2[N+](=O)[O-])cc1 (stereo not drawn)	-1.74% [at 2.33 µM] (inactive)	
CCOc1ccc2oc(C(=O)N(CC)CC(=O)Nc3ccc(NC(C)=O)cc3)c(C)c2c1	-40.2% [at 12.7 µM] (inactive)	
Cc1ccc(NC(=O)c2oc3ccc(S(=O)(=O)N4CCCCC4)cc3c2C)cc1Cl	0.299% (inactive)	
COc1ccc(-c2noc(CSc3nnc(-c4ccccc4)n3-c3ccc(F)cc3)n2)c(OC)c1	-7.39% (inactive)	
COc1ccc(N(C)C(=O)CCS(=O)(=O)c2cccc3nsnc23)cc1	-39.4% (inactive)	
CC(OC(=O)c1ccc(S(=O)(=O)N2CCOCC2)cc1)c1ccccc1 (stereo not drawn)	30.1% [at 102 µM] (inactive)	
CCOC(=O)N1CCC(N2Cc3cccc(C(=O)Nc4c(C)cccc4CC)c3C2=O)CC1	11.5% [at 102 µM] (inactive)	
CCCCOc1ccc(C(=O)N2CC(=O)Nc3ccc(Br)cc3C2c2ccc(F)cc2)cc1 (stereo not drawn)	-34.7% (inactive)	
Cc1nc(-c2ccccc2)sc1-c1nc(-c2ccccc2)ncc1S(=O)(=O)c1ccccc1	-34.6% [at 102 µM] (inactive)	
Cc1cc(Cl)ccc1OCC(=O)N(Cc1ccc(N(C)C)cc1)C1CCS(=O)(=O)C1 (stereo not drawn)		10 µM (active)
CC(=O)c1cccc(NC(=O)C2COc3ccccc3O2)c1 (stereo not drawn)	19.1% [at 102 µM] (inactive)	
COc1ccccc1C(=O)Nc1c(C(=O)N(C)Cc2ccccc2)sc2nc(C)c(Cl)c(C)c12	-34.1% (inactive)	
CN(CC(=O)Nc1ccccc1C(F)(F)F)C(=O)Cc1ccccc1F		50.1 µM (active)
O=C(CN1CCN(S(=O)(=O)c2cccc(Cl)c2)CC1)N1CCCCC1	6.11% [at 12.7 µM] (inactive)	
CN(Cc1ccccc1)C(=O)COc1ccccc1	-14% (inactive)	
COc1cccc(CNC(=O)Cc2csc3nc(-c4ccccc4)cn23)c1	5.25% (inactive)	
N#Cc1ccc(C2N=C(c3ccccc3)NO2)cc1 (stereo not drawn)	13.3% [at 102 µM] (inactive)	
Cc1cc(C)c(NC(=O)CN2CCCCCC2)c(C)c1	41.6% [at 0.501 µM] (inactive)	
Cn1cc(CCC(=O)NCc2ccc3c(c2)OCO3)c2ccccc21		25.1 µM (active)
CCOC(=O)c1cc(C(C)C)sc1NC(=O)COC(=O)c1nccnc1N	-18.5% [at 0.501 µM] (inactive)	
COc1cccc(N2CC(C(=O)Nc3c(C)cccc3C)CC2=O)c1 (stereo not drawn)	5.2% (inactive)	

Structure (SMILES)	activity, negative = inhibition	Potency
CCN(c1ncnc2c1cnn2-c1ccc(C)cc1)C1CCCCC1	6.18% (inactive)	
Cc1oc(-c2ccccc2F)nc1CS(=O)CC(=O)NCCN1CCCCC1C (stereo not drawn)	-25.9% [at 102 µM] (inactive)	
O=C1c2ccccc2C(=O)N1CCC(O)C[N+](=O)[O-] (stereo not drawn)		31.6 µM (active)
N/C(=N\OC(=O)N1c2ccccc2Sc2ccccc21)c1ccc(Br)cc1		50.1 µM (active)
CCOc1ccc(CC(=O)NCCc2csc3nc(-c4ccccc4F)nn23)cc1	34.6% (inactive)	
CCOCc1c(C(=O)N2CCN(Cc3ccc(Br)s3)CC2)oc2ccccc12	16.1% [at 2.33 µM] (inactive)	
O=C(c1ccc2c(c1)N(Cc1ccccc1)C(=O)c1ccccc1S2(=O)=O)N1CCCC1	-26.6% (inactive)	
COc1ccc(CNC(=O)CN(c2ccc(OC)c(Cl)c2)S(=O)(=O)c2ccc(C)cc2)cc1	33.2% [at 102 µM] (inactive)	
CCCCn1c(=N)c(S(=O)(=O)c2ccccc2)cc2c(=O)n3cccc(C)c3nc21	3.44% (inactive)	
CCc1ccc(NC(=O)c2cc3c(=O)n(Cc4cccnc4)ccc3nc2C)cc1	4.59% (inactive)	
O=C(Cn1nc(C(F)(F)F)c2c1CCCC2)Nc1ccc(Cl)cc1	2.55% (inactive)	
Cc1ccc(NC(=O)NC(C)c2c(-n3cccc3)sc(C)c2C)c(C)c1 (stereo not drawn)	10.6% (inactive)	
COc1ccc(C(=O)ON=C2c3ccccc3-c3ccccc32)cc1OC	12.7% (inactive)	
COc1cc(OC)c(NC(=O)c2cc(S(=O)(=O)N3CCCC3)cn2C)cc1Cl	-6.04% (inactive)	
CCc1cccc(NC(=O)CSc2nccn2C)c1	-3.93% (inactive)	
O=C(COC(=O)c1cccc(Cl)c1)Nc1ccc2[nH]c(=O)[nH]c2c1	10.7% [at 2.33 µM] (inactive)	
COc1ccc(N2C(=O)c3cccc4cccc(c34)C2=O)nn1	-3.86% [at 12.7 µM] (inactive)	
Cc1ccccc1NC(=O)c1cc2c([nH]c1=O)CC(C)(C)CC2=O	10.3% (inactive)	
COc1ccc(S(=O)(=O)n2nc(C)c(S(=O)(=O)N3CCOCC3)c2C)cc1		79.4 µM (active)
CCOc1ccc(NS(=O)(=O)c2ccc(OCC(=O)NCCCOC)cc2)cc1	1.35% [at 12.7 µM] (inactive)	
CCN(CC)CCCNC(=O)c1ccc2c(=O)n(Cc3ccc4c(c3)OCO4)c(=S)[nH]c2c1		31.6 µM (active)
